Assay [1] has as its system Epidermal growth factor receptor (Homo sapiens), P00533 [T790M]. The settings on record: at 1 µM.
Assay [2] relates to Epidermal growth factor receptor (Homo sapiens), P00533 [L858R,T790M]. The conditions noted are these: at 0.1 µM.
Assay [3] has the same test system. The conditions noted are these: at 1 µM.
In assay [4] the target is Ephrin type-A receptor 2 (Homo sapiens) (UniProt P29317). The conditions noted are these: at 0.1 µM.
The target is the same in assay [5]. The settings on record: at 1 µM.
Assay [6] addresses T1, Ephrin type-A receptor 3 (Homo sapiens) (UniProt P29320).
T1 sequence (whole entry): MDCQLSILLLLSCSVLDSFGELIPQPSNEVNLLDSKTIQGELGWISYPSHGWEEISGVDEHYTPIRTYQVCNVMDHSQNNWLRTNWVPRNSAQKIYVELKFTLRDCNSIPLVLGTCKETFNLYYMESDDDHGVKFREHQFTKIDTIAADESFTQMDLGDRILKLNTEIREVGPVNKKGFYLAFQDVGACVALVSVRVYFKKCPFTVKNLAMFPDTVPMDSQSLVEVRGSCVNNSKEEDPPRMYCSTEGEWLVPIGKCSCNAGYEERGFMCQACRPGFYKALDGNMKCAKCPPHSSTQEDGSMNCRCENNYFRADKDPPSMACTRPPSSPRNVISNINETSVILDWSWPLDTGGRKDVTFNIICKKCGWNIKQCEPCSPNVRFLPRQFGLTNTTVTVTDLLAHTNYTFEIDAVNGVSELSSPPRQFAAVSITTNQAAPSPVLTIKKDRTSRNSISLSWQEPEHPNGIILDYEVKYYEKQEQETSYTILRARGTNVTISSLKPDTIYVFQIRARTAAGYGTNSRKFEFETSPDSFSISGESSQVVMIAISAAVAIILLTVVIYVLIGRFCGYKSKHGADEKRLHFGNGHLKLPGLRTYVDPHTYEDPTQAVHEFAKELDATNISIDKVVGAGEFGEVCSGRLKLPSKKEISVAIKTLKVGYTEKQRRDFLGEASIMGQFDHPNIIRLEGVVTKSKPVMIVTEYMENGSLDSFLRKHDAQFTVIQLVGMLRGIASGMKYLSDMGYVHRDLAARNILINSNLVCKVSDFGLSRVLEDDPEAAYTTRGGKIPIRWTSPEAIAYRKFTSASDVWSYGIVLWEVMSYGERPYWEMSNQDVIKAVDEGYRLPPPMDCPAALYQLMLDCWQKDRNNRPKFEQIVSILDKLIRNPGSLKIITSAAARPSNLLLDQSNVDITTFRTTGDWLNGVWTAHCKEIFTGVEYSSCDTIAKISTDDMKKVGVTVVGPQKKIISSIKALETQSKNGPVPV
The settings on record: at 0.1 µM.

Assay [7] has as its target T1, Ephrin type-A receptor 3 (Homo sapiens). The settings on record: at 1 µM.
The target of assay [8] is Ephrin type-A receptor 4 (Homo sapiens) (UniProt P54764). The settings on record: at 0.1 µM.
Chain of Ephrin type-A receptor 4 (Homo sapiens) (P54764 whole entry): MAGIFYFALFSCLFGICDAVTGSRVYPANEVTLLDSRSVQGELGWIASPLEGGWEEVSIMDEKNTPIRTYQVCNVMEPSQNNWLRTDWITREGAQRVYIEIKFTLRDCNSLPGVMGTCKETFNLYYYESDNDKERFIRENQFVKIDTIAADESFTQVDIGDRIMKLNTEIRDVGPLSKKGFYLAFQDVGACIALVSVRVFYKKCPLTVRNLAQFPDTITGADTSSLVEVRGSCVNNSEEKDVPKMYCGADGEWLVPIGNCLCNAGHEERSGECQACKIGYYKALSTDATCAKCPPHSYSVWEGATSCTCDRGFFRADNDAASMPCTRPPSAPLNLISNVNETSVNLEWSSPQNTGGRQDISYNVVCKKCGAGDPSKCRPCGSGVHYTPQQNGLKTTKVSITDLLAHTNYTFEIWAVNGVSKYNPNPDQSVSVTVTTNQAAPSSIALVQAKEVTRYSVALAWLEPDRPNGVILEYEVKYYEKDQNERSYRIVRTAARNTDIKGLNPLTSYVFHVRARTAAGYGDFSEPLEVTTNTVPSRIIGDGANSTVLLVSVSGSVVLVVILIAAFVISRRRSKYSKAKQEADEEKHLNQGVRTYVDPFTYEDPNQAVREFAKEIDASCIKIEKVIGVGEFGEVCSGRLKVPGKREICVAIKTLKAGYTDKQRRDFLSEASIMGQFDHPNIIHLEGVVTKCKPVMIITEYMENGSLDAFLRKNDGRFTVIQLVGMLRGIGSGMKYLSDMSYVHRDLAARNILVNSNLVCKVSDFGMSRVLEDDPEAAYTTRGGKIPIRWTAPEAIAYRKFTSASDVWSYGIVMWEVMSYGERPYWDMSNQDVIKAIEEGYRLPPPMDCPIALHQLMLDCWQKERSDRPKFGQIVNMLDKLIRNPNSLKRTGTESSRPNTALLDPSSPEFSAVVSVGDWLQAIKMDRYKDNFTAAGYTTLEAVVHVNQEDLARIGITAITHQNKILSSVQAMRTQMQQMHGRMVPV
Assay [9] has the same target. The conditions noted are these: at 1 µM.
In assay [10] the target is T2, Ephrin type-B receptor 2 (Homo sapiens) (UniProt P29323).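 Further: reported as mean inhibition of EPHB2, from the GSK PKIS dataset.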
T2 sequence (whole entry): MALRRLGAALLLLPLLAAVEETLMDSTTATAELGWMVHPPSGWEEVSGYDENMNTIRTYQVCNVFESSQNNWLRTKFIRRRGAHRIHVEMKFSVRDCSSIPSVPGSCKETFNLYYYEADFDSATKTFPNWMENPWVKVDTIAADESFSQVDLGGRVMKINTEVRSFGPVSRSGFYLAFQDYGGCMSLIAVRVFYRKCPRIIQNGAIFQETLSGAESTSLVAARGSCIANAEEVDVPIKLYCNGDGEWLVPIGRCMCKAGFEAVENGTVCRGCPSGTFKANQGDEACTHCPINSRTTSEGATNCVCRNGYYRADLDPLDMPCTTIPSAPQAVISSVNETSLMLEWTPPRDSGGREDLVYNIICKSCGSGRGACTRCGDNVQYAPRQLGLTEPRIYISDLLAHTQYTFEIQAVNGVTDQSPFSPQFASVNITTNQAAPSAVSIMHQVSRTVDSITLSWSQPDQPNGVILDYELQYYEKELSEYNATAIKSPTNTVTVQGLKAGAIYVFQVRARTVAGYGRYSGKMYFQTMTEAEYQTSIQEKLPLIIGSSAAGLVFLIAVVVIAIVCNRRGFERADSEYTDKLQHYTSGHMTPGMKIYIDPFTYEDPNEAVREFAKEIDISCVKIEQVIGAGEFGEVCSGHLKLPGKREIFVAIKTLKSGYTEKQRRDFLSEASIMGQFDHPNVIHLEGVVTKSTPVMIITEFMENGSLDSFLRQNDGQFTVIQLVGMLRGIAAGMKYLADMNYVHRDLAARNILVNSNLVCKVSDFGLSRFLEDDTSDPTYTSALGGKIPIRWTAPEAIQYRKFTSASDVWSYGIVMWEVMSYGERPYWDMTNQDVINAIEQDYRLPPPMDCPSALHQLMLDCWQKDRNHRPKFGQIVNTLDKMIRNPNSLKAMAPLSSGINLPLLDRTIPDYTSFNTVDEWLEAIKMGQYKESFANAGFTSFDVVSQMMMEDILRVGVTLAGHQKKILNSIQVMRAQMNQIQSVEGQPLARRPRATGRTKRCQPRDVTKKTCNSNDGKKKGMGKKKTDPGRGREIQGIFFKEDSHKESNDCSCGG
The settings on record: at 0.1 µM.

Chain of Ephrin type-A receptor 2 (Homo sapiens) (P29317 whole entry): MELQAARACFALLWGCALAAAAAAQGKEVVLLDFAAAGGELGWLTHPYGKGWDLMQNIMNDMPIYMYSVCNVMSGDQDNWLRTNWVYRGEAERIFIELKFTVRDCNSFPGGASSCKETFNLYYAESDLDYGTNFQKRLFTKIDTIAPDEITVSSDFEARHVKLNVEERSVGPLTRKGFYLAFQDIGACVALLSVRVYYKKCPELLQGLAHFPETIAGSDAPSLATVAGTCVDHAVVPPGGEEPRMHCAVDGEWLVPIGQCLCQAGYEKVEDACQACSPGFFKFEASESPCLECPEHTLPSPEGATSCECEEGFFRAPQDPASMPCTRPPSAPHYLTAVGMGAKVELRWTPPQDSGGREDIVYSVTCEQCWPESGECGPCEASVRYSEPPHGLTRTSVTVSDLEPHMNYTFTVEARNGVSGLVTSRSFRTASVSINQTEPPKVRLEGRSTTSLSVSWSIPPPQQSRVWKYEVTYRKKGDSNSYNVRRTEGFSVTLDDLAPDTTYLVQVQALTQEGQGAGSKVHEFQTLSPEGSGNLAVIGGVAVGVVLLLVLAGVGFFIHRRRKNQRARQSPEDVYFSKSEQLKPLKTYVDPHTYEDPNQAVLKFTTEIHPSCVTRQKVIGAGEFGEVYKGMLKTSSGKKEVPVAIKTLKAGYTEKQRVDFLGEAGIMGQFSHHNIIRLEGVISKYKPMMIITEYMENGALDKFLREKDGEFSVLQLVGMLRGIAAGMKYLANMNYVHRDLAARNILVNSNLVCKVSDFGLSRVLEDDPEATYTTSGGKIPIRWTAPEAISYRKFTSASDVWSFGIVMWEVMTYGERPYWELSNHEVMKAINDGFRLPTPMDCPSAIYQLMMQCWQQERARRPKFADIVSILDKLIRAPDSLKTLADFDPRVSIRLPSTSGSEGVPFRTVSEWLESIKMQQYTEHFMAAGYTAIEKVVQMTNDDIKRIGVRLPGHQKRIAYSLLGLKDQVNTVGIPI
Chain of Epidermal growth factor receptor (Homo sapiens), P00533 [T790M] (P00533 whole entry T790M): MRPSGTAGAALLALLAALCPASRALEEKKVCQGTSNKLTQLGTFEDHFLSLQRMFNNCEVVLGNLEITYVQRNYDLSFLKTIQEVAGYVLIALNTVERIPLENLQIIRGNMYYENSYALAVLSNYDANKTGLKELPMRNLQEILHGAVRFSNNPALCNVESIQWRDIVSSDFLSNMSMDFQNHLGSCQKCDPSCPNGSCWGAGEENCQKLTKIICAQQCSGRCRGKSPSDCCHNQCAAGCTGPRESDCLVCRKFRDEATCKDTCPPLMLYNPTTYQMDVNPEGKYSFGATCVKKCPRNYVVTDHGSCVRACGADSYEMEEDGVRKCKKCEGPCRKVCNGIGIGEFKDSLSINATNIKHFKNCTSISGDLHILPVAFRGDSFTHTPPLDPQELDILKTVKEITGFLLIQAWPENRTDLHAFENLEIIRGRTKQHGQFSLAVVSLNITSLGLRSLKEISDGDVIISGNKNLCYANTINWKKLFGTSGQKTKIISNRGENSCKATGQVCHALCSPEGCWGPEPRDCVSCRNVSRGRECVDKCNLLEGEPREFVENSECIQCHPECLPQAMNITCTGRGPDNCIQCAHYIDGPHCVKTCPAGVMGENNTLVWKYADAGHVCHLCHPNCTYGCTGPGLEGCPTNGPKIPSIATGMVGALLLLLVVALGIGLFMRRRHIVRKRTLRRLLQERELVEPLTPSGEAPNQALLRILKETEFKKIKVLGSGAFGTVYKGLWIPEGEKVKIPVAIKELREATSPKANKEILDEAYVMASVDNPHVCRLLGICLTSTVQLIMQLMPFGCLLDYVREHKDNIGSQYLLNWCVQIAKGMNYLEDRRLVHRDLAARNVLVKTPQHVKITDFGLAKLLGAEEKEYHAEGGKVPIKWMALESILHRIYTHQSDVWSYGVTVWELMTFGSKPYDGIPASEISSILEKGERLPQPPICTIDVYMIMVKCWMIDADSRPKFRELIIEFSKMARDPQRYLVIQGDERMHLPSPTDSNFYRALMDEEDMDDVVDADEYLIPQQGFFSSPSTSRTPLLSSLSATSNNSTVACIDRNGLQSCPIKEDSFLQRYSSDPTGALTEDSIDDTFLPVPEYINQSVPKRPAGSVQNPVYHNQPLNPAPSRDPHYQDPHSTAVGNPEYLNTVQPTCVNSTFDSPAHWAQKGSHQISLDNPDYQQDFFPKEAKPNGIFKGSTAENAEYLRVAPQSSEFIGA
Chain of Epidermal growth factor receptor (Homo sapiens), P00533 [L858R,T790M] (P00533 whole entry T790M/L858R, looked up): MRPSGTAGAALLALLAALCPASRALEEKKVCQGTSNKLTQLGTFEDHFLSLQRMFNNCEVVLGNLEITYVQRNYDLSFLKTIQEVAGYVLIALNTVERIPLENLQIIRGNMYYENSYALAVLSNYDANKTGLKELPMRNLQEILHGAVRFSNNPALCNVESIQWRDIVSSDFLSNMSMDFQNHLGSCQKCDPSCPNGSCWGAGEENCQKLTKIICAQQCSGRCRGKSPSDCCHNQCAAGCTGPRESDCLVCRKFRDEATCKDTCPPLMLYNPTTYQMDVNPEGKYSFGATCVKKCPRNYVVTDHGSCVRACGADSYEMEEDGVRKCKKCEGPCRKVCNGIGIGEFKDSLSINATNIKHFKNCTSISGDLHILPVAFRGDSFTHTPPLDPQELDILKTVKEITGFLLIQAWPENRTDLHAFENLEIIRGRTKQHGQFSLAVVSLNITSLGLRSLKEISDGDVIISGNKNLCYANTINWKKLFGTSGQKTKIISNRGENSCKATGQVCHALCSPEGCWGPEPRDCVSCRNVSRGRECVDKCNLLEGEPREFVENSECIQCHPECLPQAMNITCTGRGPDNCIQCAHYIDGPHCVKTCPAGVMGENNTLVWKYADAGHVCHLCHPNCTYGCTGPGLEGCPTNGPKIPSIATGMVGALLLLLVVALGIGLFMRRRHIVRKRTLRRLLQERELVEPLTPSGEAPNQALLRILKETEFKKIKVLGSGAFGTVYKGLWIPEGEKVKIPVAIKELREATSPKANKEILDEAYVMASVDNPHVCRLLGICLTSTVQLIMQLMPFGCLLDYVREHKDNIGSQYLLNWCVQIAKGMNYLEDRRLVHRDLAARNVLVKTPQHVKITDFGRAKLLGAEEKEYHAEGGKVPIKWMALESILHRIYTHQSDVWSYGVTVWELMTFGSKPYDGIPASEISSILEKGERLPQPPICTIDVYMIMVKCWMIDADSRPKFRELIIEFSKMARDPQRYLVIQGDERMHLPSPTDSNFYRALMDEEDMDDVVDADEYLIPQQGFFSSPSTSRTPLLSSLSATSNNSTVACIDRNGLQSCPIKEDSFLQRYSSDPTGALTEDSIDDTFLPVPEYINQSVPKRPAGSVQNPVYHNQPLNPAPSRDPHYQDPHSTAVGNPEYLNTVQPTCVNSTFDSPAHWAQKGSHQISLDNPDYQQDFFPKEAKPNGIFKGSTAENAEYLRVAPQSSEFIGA

A word on the inhibition: it is the relative decrease from the control value, in per cent. As for `NS(=O)(=O)c1cccc(-c2ccc3c(NC(=O)C4CC4)n[nH]c3c2)c1`, the inhibition was -1.45% in assay [1]; -1.29% in [2]; 3.22% in [3]; -4.33% in [4]; -3.03% in assay [5]; -5.8% in [6]. The inhibition in [7] was -2.02%; in assay [8] it was -5.25%; in [9], -5.49%; in assay [10], -1.84%.
Take `O=C1Nc2ccc(C(=O)c3ccco3)cc2C1=Cc1cc(Cl)c(O)c(Cl)c1`: the inhibition is 1.86% in assay [1]; 1.63% in assay [2]; 4.94% in assay [3]; -2.48% in assay [4]; -0.21% in assay [5]; 2.92% in assay [6]. In addition, the inhibition in [7] amounted to 6.1%; in [8], 8.25%; in [9] it was 14.3%; in assay [10] it was 10.7%.
On to `NC(=O)c1cccc(Nc2nccc(Nc3cccc4[nH]ncc34)n2)c1`, for which the inhibition is -2.41% in assay [1]; -5.66% in [2]; 8.31% in assay [3]; 7.85% in assay [4]; 53.6% in [5]; 40.2% in assay [6]. Also, the inhibition worked out at 72.9% in [7], 31% in assay [8], 81.1% in [9] and 30.4% in [10].
With `Nc1ncnc2occ(-c3ccc(NC(=O)Nc4cccc(C(F)(F)F)c4)cc3)c12`, the inhibition in assay [1] was determined as 4.59%; in assay [2] it was 0.78%; in assay [3], 5.43%; in assay [4], 17.2%; in assay [5] it was 85%; in [6], 18.4%. For the same compound, the inhibition was 50.6% in assay [7], 46.8% in assay [8], 78.3% in [9] and 74.1% in [10].
For `CN(C)c1cc2c(Nc3ccc4nc(Cc5ccccc5)[nH]c4c3)ncnc2cn1`, the inhibition in assay [1] worked out at 6.78%; in [2] it was 3.54%; in assay [3], 7%; in [4], 2.13%; in assay [5], 2.37%; in [6], 7.81%. The inhibition in assay [7] is 5.67%; in [8], 11.6%; in [9] it was 15.2%; in [10], 9.32%.
On to `COc1cc(C)c(NC(=O)CN(C)C)cc1Nc1nc(Nc2cccc(F)c2C(N)=O)c2cc[nH]c2n1`, for which the inhibition was 30.3% in assay [1]; 14.3% in [2]; 54.2% in assay [3]; 0.91% in assay [4]; -1.18% in [5]; 3.57% in assay [6]. Moreover, the inhibition in [7] is 1.85%; in [8], 6.35%; in assay [9] it was -1.05%; in [10], 4.98%.
Turning to `COc1cc2ncn(-c3cc(O[C@H](C)c4ccccc4Cl)c(C(N)=O)s3)c2cc1OC`, the inhibition in assay [1] stood at 6.04%; in assay [2], 3.14%; in [3], 6.52%; in [4], 5.44%; in assay [5], 6.5%; in [6], 3.58%. The inhibition in assay [7] was 14.3%; in assay [8] it was 18.9%; in assay [9] it was 26.8%; in [10] it was 16.6%.
Take `COc1ccc(COc2ccc(Cc3cnc(N)nc3N)cc2OC)cc1`: the inhibition in [1] is -2.86%; in [2], 2.14%; in assay [3], -1.75%; in assay [4], 2.27%; in assay [5], 2.74%; in [6] it was -0.07%. In addition, the inhibition in assay [7] is 0.08%; in [8], 1.25%; in assay [9], -0.14%; in [10], 1.4%.
In the case of `NC(=O)c1ccc(-c2nc(-c3ccccn3)c(-c3ccc4c(c3)OCO4)[nH]2)cc1`, the inhibition in assay [1] is 1.62%; in [2], 3.52%; in [3], -0.97%; in assay [4] it was -0.18%; in assay [5], -0.13%; in assay [6], 3.83%. Further, the inhibition in assay [7] was 1.89%; in assay [8], 7.63%; in assay [9], 7.96%; in assay [10] it was 6.11%.
For `NS(=O)(=O)c1ccc(N/N=C2\C(=O)Nc3ccc(C(=O)NCCc4c[nH]cn4)cc32)cc1`, the inhibition in [1] is 1.79%; in assay [2], 3.11%; in [3], 5.71%; in assay [4], 1.93%; in [5] it was 1.88%; in assay [6] it was 7.18%. Besides, the inhibition turned out to be 8.06% in assay [7], 10.7% in assay [8], 16.3% in assay [9] and 11.4% in assay [10].
Regarding `COC(=O)Nc1nc2cc(Oc3cccc(NC(=O)Nc4cc(C(F)(F)F)ccc4F)c3)ccc2[nH]1`, the inhibition in assay [1] is -1.93%; in assay [2], -3.25%; in assay [3], 3.44%; in [4] it was -2.35%; in assay [5] it was 3.83%; in assay [6], 0.48%. Moreover, the inhibition in [7] is 2.56%; in assay [8], 1.63%; in assay [9], 14.2%; in assay [10], -0.54%.
As for `Cn1cc(C=C2C(=O)Nc3cccnc32)c2ccccc21`, the inhibition in assay [4] was determined as 1.74%; in assay [5], 0.79%; in [6], 2.31%; in [7] it was 4.83%; in assay [8], 5.07%; in assay [9], 6.23%. In addition, in [10], the inhibition turned out to be 3.99%.
As to `COc1ccccc1Nc1ncc(-c2ccccc2)o1`, the inhibition in assay [1] was determined as 2.18%; in assay [2], 1.54%; in assay [3] it was 1.28%; in assay [4], 2.74%; in assay [5] it was 1.76%; in [6], 2.8%. Also, the inhibition in assay [7] was 4.86%; in assay [8], 7.21%; in [9], 12.8%; in assay [10], 7.35%.
In the case of `Cc1nn(C)c2cc(N(C)c3ccnc(Nc4cccc(S(N)(=O)=O)c4)n3)ccc12`, the inhibition in [1] is 7.49%; in assay [2], 1.34%; in assay [3] it was 12.7%; in assay [4] it was 1.28%; in assay [5] it was 18.6%; in assay [6], 6.82%. Besides, the inhibition was determined as 16.5% in assay [7], 12.2% in assay [8], 43.7% in assay [9] and 7.61% in assay [10].
Turning to `COc1ccc(-c2coc3ncnc(N)c23)cc1`, the inhibition in assay [1] is -0.41%; in [2] it was 3.68%; in [3], 1.07%; in [4], 1.21%; in assay [5], 1.62%; in assay [6], 2.58%. For the same compound, the inhibition in assay [7] is 3.4%; in assay [8], 7.51%; in assay [9] it was 3.15%; in assay [10] it was 4.53%.
For `N#Cc1c(NC(=O)c2cccc3ccccc23)sc2c1CCCC2`, the inhibition was -4.77% in [4]; -1.43% in assay [5]; 2.05% in assay [6]; 4.38% in assay [7]; 6.92% in [8]; 2.64% in assay [9]. The inhibition in assay [10] came out at 5.23%.
For the compound `CC1=C(C(=O)Nc2ccc3[nH]ncc3c2)C(c2ccc(Cl)c(Cl)c2)CC(=O)N1` (centres undefined), the inhibition is 0.85% in [1]; 2.39% in assay [2]; 12.1% in assay [3]; -0.63% in [4]; 0.57% in assay [5]; 3.06% in [6]. Moreover, the inhibition came out at 2.8% in assay [7], 6.53% in [8], 4.28% in assay [9] and 7.7% in assay [10].
